Source: PubChem (several laboratories)
This is a sample that favours compounds with a hit; in the whole collection about 3% have one here.
14-3-3 Bad inh: disrupts binding of bovine 14-3-3 zeta to phospho-Bad peptide. P63103. TR-FRET 14-3-3zeta/Dy647-pBad peptide displacement, 1 h. inhibition, % at 21.7 µM. actives 0.71% (n = 220,000). AID 781;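 active = inhibition above about 70%, limit read from the data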
Target sequence (P63103 whole entry, looked up): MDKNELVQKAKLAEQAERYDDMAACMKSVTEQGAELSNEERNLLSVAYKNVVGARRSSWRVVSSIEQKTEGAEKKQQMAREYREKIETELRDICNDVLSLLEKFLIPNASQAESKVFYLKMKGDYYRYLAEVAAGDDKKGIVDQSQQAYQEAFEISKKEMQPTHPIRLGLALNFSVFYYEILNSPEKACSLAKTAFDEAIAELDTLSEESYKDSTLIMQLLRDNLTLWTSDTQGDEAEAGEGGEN
Arbovirus inh: antivirals against arbovirus infection | inhibition, % at 10 µM | AID 1251 | arbovirus infection cell-based antiviral screen | actives 0.37% (n = 200,000); in the data active = inhibition above about 30%
Mcl1-Noxa inh: disrupts binding of human Mcl-1 to Noxa peptide | Q07820 | TR-FRET Mcl-1/Noxa peptide binding, 2 h | inhibition, % at 21.7 µM | actives 1.5% (n = 220,000);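 active = compounds that cut the protein-peptide binding signal by more than 50% relative to plate controls in a single-dose test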;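 also: His-tagged Mcl-1 with rhodamine Noxa BH3 peptide and terbium anti-His antibody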
Target sequence (Q07820 whole entry, looked up): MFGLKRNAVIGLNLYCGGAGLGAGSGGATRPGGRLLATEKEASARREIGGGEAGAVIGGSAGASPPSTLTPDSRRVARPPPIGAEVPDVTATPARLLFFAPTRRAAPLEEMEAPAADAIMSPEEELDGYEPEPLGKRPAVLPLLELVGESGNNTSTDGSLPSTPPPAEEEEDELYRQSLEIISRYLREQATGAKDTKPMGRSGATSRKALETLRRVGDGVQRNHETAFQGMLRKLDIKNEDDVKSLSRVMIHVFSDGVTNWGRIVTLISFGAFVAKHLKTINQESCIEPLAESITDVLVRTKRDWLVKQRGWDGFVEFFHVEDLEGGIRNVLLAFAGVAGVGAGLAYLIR
Mcl1-Bid inh: disrupts binding of human Mcl-1 to Bid peptide; Q07820; TR-FRET Mcl-1/Bid-Dy647 peptide binding, 1536-well; inhibition, % at 21.7 µM; actives 0.97% (n = 220,000); AID 1021;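 active = compounds that cut the binding signal by more than half at the single screening dose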;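 also: His-tagged Mcl-1 with europium anti-His antibody binding Bid BH3 peptide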
Mcl-1 Bim block: human Bim-Mcl-1 interaction inhibition; inhibition, % at 10 µM; Bead-based flow cytometry, Bim peptide-Mcl-1 binding; AID 1009; Q07820; actives 0.1% (n = 190,000); in the data active = inhibition above about 40%
Numbers stand for hits; - = inactive; . = no result shown; [ ] = another dose, or the depositor's remark.

SMILES	14-3-3 Bad inh	Arbovirus inh	Mcl1-Noxa inh	Mcl1-Bid inh	Mcl-1 Bim block
COc1ccccc1-c1cc(C(=O)Nc2sc3c(c2C#N)CCC(C)C3)c2ccccc2n1 (centres undefined)	-	-	-	-	-
COc1cccc(C(=O)NC(=S)Nn2cnnc2)c1OC	-	-	-	-	-
CCOC(=O)C(=O)c1csc(NC(=O)CCSc2ccc(C)cc2)n1	-	-	-	-	-
C#CCOCCOCCOCCNc1nc(N2CCN(C(=O)[C@H](CCC(=O)O)n3cc(C(N)Cc4ccc(O)cc4)nn3)CC2)nc(N2CCN(C(=O)[C@H](Cc3cc4ccccc4[nH]3)n3cc(C(N)CC(C)C)nn3)CC2)n1 (some centres undefined)	-	-	-	-	-
Cc1cccc(NC(=O)CN2C(=O)N/C(=C\c3ccc(-c4cccc(C(=O)O)c4)o3)C2=O)c1	-	.	-	-	.
Oc1ccc(/C=N\Nc2cc(N3CCOCC3)nc(N3CCOCC3)n2)c(O)c1	-	-	-	-	-
Cc1ccc(S(=O)(=O)N2CCC(NC(=O)c3cccc(C)c3)CC2)cc1	-	-	-	-	-
O=C(Nc1nc(-c2cccnc2)cs1)c1cccc([N+](=O)[O-])c1	79	-	63	-	-
O=C(CN1CCN(Cc2ccccc2)CC1)N/N=C/c1c[nH]c2ccccc12	-	-	-	-	-
CCOC(=O)c1[nH]ncc1CN1CCN(Cc2ccc(C)cc2)C(CCO)C1 (centres undefined)	-	-	-	-	-
COc1ccccc1N(C)S(=O)(=O)c1ccc(C(=O)Nc2nc(C)cs2)cc1	-	-	-	-	-
CCC(=O)Nc1ccc(C(=O)Cn2nc(C(=O)O)c3ccccc3c2=O)cc1	-	-	56	-	-
COc1cc(OC)c(OC)cc1CN1CCc2ccccc2C1	-	-	-	55	-
O=C(Cc1cn(Cc2cccc(Cl)c2)c2ccccc12)N1CCCCCC1	-	-	-	-	-
COc1ccc(C(=O)Nc2ccccc2C(=O)O)cc1Cl	-	56.1	-	-	-
CCOCCCn1c(C)nc2c(c1=O)c1nc3ccccc3nc1n2CCC1=CCCCC1	-	-	-	65.9	-
CC(=O)N1CCN(c2ccc(NCc3ccc(C)cc3)cc2)CC1	-	-	52.9	-	-
CC(=O)Nc1ccc(C(=O)/C=C/c2ccco2)cc1	-	-	61	-	-
CCCOC(=O)C1[C@H]2C(=O)N(CCCOC)C[C@]23C=C[C@H]1O3 (some centres undefined)	-	-	59	-	-
C#CCOCCOCCOCCNc1nc(N2CCN(C(=O)[C@H](CCC(=O)O)n3cc(C(N)Cc4ccc(O)cc4)nn3)CC2)nc(N2CCN(C(=O)[C@H](CCC(=O)O)n3cc(C(N)CC(C)C)nn3)CC2)n1 (some centres undefined)	-	-	-	59.8	-
Oc1cc2c(cc1O)[C@@H](c1ccccc1)CNCC2	-	-	67.3	-	-
COc1ccc(CCc2cc(OC)cc(=O)o2)cc1	-	.	-	-	.
CCCn1c2c(c(O)c(C(=O)Nc3nc4ccccc4s3)c1=O)CCCC2	-	43	-	-	-
O=C(NNC(=O)c1ccncc1)c1ccncc1	-	-	-	-	-
O=C(O)c1c(NC(=O)c2cccc3ccccc23)sc2c1CCC2	-	54.9	-	-	-
SMILES	14-3-3 Bad inh	Arbovirus inh	Mcl1-Noxa inh	Mcl1-Bid inh	Mcl-1 Bim block
CN(C)S(=O)(=O)c1cccc(NC(=O)CSc2nnnn2-c2ccccc2)c1	-	.	-	-	.
Cc1cccc2c(N=Nc3ccc(S(=O)(=O)Nc4cccc(Cl)c4)cc3[N+](=O)[O-])c(O)[nH]c12	-	-	-	-	-
CC(C)S(=O)(=O)C1=NSC2=NC(=O)/C(=C\c3ccc(-c4ccccc4)o3)C(=N)N21	-	33	-	-	-
O=C(Nc1ccccc1C(=O)O)c1cccc(NC(=O)c2ccc(Br)o2)c1	-	32	-	-	-
C#CCOCCOCCOCCNc1nc(N2CCN(C(=O)[C@H](Cc3ccc(O)cc3)n3cc(CCO)nn3)CC2)nc(N2CCN(C(=O)[C@H](Cc3ccc(O)cc3)n3cc(CCO)nn3)CC2)n1	73.0	-	-	-	-
COc1ccc(-c2n[nH]c(C)c2-c2cnn(-c3ccccc3)c2)c(O)c1C	-	-	-	-	-
COC(=O)c1cc(Nc2cc(C)c3c(O)cccc3n2)cc(C(=O)OC)c1	-	.	56	-	.
COc1cc(-c2noc(-c3cccs3)n2)cc(OC)c1OC	-	-	-	-	-
O=C(c1cnccn1)N(Cc1cccs1)C1(C(=O)NC2CCCCC2)CCCCC1	-	-	-	-	54
Cc1cc(C)cc(C(=O)Nc2ccc(N3CCCC3)cc2)c1	-	-	67	-	-
O=C(c1ccc(C#CC2(O)CCCCC2)cc1)N1CCN(C(c2ccccc2)c2ccccc2)CC1	-	-	-	-	-
CCCOc1ccc(C2NC(=S)NC(c3ccccc3)=C2C(=O)Nc2ccc(C)cc2)cc1OC (centres undefined)	-	-	-	-	-
O=[N+]([O-])c1ccc(NCCCNS(=O)(=O)c2ccc(Cl)cc2)c(Cl)c1	-	-	-	-	-
CC(C)c1nnc(NC(=O)CCC(=O)NCc2cccs2)s1	-	-	-	-	-
C/C(=N\NC(=O)c1cc2ccccc2cc1O)c1cc2ccccc2o1	-	.	-	-	.
CC(C)(C)Cc1nnc(NC(=O)Cc2cccs2)s1	-	-	60	-	-
NS(=O)(=O)c1ccc(NC(=O)COC(=O)c2cc(Cl)ccc2[N+](=O)[O-])cc1	-	.	-	-	.
CCCc1cc(-c2n[nH]c(C)c2-c2ccc(C(=O)OCC)o2)c(O)cc1O	-	-	-	-	-
Cc1ccc(C(=O)c2c(NC(=O)c3cccnc3)sc3c2CCCC3)cc1	-	-	.	-	-
O=C(CCCOc1ccc(Cl)cc1Cl)Nc1cccnc1	78	-	-	-	-
CC(=O)Nc1cccc(C(=O)/C=C/c2ccc(F)cc2)c1	-	-	-	-	-
Fc1cc(F)c2nc(Nc3nc4cc5c(cc4s3)OCO5)sc2c1	94.9[fluorescence artefact?]	-	98.8	91.0	-
C/C(=N\NC(=O)c1ccc(CSc2nc(C)cc(C)n2)cc1)c1ccco1	-	-	-	-	-
CC(=O)Nc1ccc(S(=O)(=O)NCC(C)NS(=O)(=O)c2ccc(NC(C)=O)cc2)cc1 (centres undefined)	-	-	-	-	-
Cc1ccnc(NC(c2ccccc2O)c2oc(CO)cc(=O)c2O)c1 (centres undefined)	-	-	69.5	-	-
SMILES	14-3-3 Bad inh	Arbovirus inh	Mcl1-Noxa inh	Mcl1-Bid inh	Mcl-1 Bim block
Cc1cc(C(=O)CSc2nnc(-c3ccco3)o2)c(C)n1Cc1ccco1	-	31.1	-	-	-
CCCC(=O)Nc1ccc(-c2csc(N/N=C\c3ccncc3)n2)cc1	-	.	-	-	.
O=C(CSc1nnc2c3ccccc3c3ccccc3c2n1)Nc1ccccc1F	-	-	61	-	-
CSc1nsc2nc(=O)c(/C=C3\C(C)=Nc4ccccc43)c(N)n12	-	32	-	-	-
COc1cc(C(=O)Nc2cccc(S(=O)(=O)N3CCCC3)c2)cc(OC)c1C	-	.	-	-	.
CCOC(=O)c1c(C)[nH]c(C2=NNC(=Nc3cccc(Cl)c3)SC2)c1C	-	-	-	-	-
O=C(NCC1COc2ccccc2O1)C1CCCN(S(=O)(=O)c2cccc3nsnc23)C1 (centres undefined)	-	-	-	-	-
c1ccc2c(CSc3ncnc4nc[nH]c34)cccc2c1	-	-	-	-	-
CSc1cnn(-c2ccccc2)c(=O)c1SC	-	-	.	-	-
COc1cccc(C(=O)Nc2cccc(C(=O)NCC(C)C)c2)c1	-	-	-	-	-
O=c1cc(CSc2ccccn2)c2ccccc2[nH]1	81.2[fluorescence artefact?]	-	-	-	-
COCCCN1CC23C=CC(O2)C(C(=O)O)C3C1=O (centres undefined)	-	-	-	-	-
Cc1cc(=O)oc2c(CN3CCCCC3)c(O)c(Cl)cc12	73.3[fluorescence artefact?]	-	-	-	-
